Compound activity: PubChem BioAssay, several laboratories
A selection: hits, their analogues and other compounds. The true share with any hit is near 6.9%.
MPTP inh = blocks calcium-induced mitochondrial swelling | isolated mouse mitochondria, Ca2+ swelling absorbance, 30 min | inhibition, % at 10 µM | actives 1.4% (n = 360,000) | AID 602449;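 active = inhibition of 50% or more, scaled per plate between neutral and stimulator controls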;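 also: 0% = DMSO wells given calcium and 100% = 1 mM EGTA wells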
SKKanGAS inh = inhibitors of SKKanGAS S. pyogenes growth in kanamycin (SK-promoter or general growth effect); actives 1.3% (n = 300,000); AID 1662; inhibition, % at 7.5 µM; BacTiter-Glo, 6 h;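 active = mean replicate score, as percent of positive control median, at least 50; inconclusive = mean below 50 but one replicate at or above 50; inactive = mean and every replicate below 50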;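 also: strain carries kanamycin resistance gene driven by streptokinase promoter and grows in 40 µg/ml kanamycin; loss of luminescence reflects streptokinase promoter inhibition or plain growth inhibition; 0% = median of DMSO wells and 100% = positive control at its reference dose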
GRIN3A LBD mod = modulates the human NR3A ligand-binding domain | NR3A LBD differential scanning fluorimetry, Tm shift; 0% = protein alone, 100% = glycine-bound protein | actives 2.5% (n = 340,000) | Tm shift relative to glycine control, % at 25 µM;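 active = melting temperature shift of at least 10% of the positive control shift, at one fixed dose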
Mdm2 MdmX PPI = inhibitors of human Mdm2/MdmX interaction | O15151+Q00987 | SaOS-2 split-luciferase Mdm2/MdmX complementation, luminescence | inhibition, % at 8 µM | actives 3% (n = 330,000) | AID 485346;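 active = inhibition of at least 50% at 8 µM in the primary screen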
Target sequence (O15151 whole entry, looked up): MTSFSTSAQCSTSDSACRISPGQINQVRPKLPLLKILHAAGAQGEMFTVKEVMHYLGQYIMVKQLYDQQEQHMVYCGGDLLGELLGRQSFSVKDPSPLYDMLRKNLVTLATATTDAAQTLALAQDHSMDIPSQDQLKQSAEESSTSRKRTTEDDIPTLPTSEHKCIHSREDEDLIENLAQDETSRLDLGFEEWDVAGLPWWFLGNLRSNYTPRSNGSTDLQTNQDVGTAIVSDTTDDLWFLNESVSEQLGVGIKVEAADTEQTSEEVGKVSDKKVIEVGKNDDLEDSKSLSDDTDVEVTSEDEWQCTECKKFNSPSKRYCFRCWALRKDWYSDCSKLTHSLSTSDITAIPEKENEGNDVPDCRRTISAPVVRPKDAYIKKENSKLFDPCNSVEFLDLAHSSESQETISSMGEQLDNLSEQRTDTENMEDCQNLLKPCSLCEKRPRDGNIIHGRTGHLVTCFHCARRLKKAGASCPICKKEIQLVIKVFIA
Target sequence (Q00987 whole entry, looked up): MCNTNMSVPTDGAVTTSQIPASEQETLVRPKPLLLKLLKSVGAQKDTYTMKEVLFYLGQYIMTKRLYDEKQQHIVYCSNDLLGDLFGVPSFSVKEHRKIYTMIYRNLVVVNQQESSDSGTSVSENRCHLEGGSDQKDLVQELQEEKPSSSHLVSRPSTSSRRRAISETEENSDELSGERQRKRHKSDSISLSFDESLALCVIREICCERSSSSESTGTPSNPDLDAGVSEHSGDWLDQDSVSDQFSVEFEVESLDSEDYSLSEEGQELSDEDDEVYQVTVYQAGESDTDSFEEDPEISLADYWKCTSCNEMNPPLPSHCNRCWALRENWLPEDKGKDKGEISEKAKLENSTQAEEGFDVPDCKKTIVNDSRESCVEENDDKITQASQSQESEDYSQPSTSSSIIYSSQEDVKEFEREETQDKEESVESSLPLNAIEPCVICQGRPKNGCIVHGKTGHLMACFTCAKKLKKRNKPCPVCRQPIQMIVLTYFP
CSC inhib = cancer stem cell inhibition | inhibition, % at 7.5 µM | cancer stem cell-like cells viability, luminescence | actives 1.1% (n = 300,000); in the data active = inhibition above about 75%; inconclusive = no clear call, values can overlap the other calls; tested in HMLE shEcad cells
Beta cell apopt = beta cell apoptosis inhibition; protection from apoptosis, % (no concentration beside the values); INS-1E cytokine-induced death, ATP luminescence, 48 h; percent of positive-control rescue, neutral wells zero; actives 0.8% (n = 300,000);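 active = Every replicate reaches about 75%, or at least half do and their mean reaches it too, limit read from the data; inconclusive = At least half of replicates reach the limit but their mean does not; inactive = Under half of replicates reach the limit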;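 also: 0% = cytokine-treated negative control wells and 100% = positive control rescue; higher means more ATP so stronger rescue from cytokine killing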
Starred values were filed as active, the others as inactive; ? = inconclusive; . = no result given.

SMILES	MPTP inh	SKKanGAS inh	GRIN3A LBD mod	Mdm2 MdmX PPI	CSC inhib	Beta cell apopt
CSc1ccc(S(=O)(=O)Nc2ccc(S(=O)(=O)Nc3ccc(C)cc3)cc2)cc1	1	16	25*	18	11	1
CC(C)(C)CC(=O)NC(=S)Nc1ccccc1C(F)(F)F	3	2	14*	29	-3	2
CCOC(=O)C1CCCN(S(=O)(=O)CCNC(=O)c2ccc(F)cc2)C1 (stereo not drawn)	-4	-5	1	4	.	-2
Oc1c(Br)cc(Br)c2cccnc12	0	.	-12	.	.	.
O=C(Nc1nnc(-c2ccccc2)o1)c1cc(Cl)sc1Cl	-24	89*	-3	9	-14	-1
CCc1ccc(/C(C)=N/NC(=O)c2ccccn2)cc1	1	-8	0	-23	-2	1
Cc1ccc(NC(=O)CS(=O)CC(=O)Nc2cnc3ccccc3c2)cc1Cl (stereo not drawn)	1	8	32*	23	-5	-7
COc1cccc(-c2nn(-c3ccc(C)cc3)cc2C(=O)N(C)CC(=O)Nc2cccc(F)c2)c1	0	.	13*	38	42	4
COc1cc(/C=N/NC(N)=S)ccc1OC(=O)c1ccc(C)cc1	0	-1	26*	22	1	6
COC(=O)C[C@H]1C[C@@H]2c3cc(NS(=O)(=O)c4cccc(OC)c4)ccc3O[C@@H]2[C@@H](CO)O1	-1	.	.	.	.	.
CCN(CC)c1ccc(N=C2C(=O)Nc3ccccc32)cc1	6	11	.	1	-13	87*
COC(=O)c1c(NC(=O)CN(C)CC(=O)Nc2ccc(C)cc2)sc2c1CCC(C)C2 (stereo not drawn)	-2	.	0	17	.	-2
CCOC(=O)[C@]12CCCC=C1N(Cc1ccco1)C(=O)[C@H](CC(=O)NCCCCc1ccccc1)C2	0	.	.	.	.	.
CCCSc1nnc(NC(=O)CCc2ccccc2)s1	0	12	-1	19	13	-5
Cc1nnc(SCC(=O)NC2CCCCC2)[nH]c1=O	0	-11	-1	2	-20	-21
COC(=O)c1ccc(C(=O)OC)c(NC(=O)COC(=O)CC2CC3CCC2C3)c1 (stereo not drawn)	-1	21	19*	3	-10	-1
CCOc1ccc(NS(=O)(=O)c2ccc(NS(=O)(=O)c3ccc(SC)cc3)cc2)cc1	0	.	28*	-45	.	7
COc1ccc(C(=O)NC(=S)NNC(=O)c2cccc(C)c2)cc1	.	113*	-5	-6	24	-4
CCc1csc(CNC(=O)C2CCC(=O)N(Cc3cccc(F)c3)C2)n1 (stereo not drawn)	-1	1	13*	27	-3	-1
COc1cc(/C=C2\SC(=S)N(NC(=O)c3ccc(O)cc3)C2=O)ccc1O	17	8	6	12	1	0
C=CCN1C(=O)c2ccc(C(=O)OCC(=O)N(CC)c3c(N)n(Cc4ccccc4)c(=O)[nH]c3=O)cc2C1=O	-1	.	-1	.	.	.
O=C(Nc1cccc(NC(=O)c2ccc([N+](=O)[O-])o2)c1)c1ccco1	-1	?	1	20	87*	-3
CN(C)S(=O)(=O)Oc1ccsc1C(=O)Nc1cccc(Cl)c1	0	-4	-12	12	-1	-1
N=C1C(c2nc3ccccc3s2)=C(O)CN1NC(=O)c1c[nH]c2ccccc12	1	2	-6	4	2	-8
COc1ccc(/C=C2/C(=O)C(C)(C(C)C)CCC2C)cc1 (stereo not drawn)	-2	6	10*	11	5	5
SMILES	MPTP inh	SKKanGAS inh	GRIN3A LBD mod	Mdm2 MdmX PPI	CSC inhib	Beta cell apopt
COc1ccc(Cl)cc1Nc1nc(C)nc2c1nnn2Cc1ccccc1	0	-2	6	8	5	-5
O=C(Cc1ccc(Cl)cc1)Nc1ccc2oc(=O)ccc2c1	10	-2	0	10	-4	7
O/N=C/c1ccn(-c2ccc(Br)cc2)c1	0	-6	-1	-46	17	-3
O=C(CN1CCN(c2ncc(C(F)(F)F)cc2Cl)CC1)NCCNc1ncc(C(F)(F)F)cc1Cl	4	37	4	29	-5	8
COC(=O)C1C2CC3c4[nH]c5cc(OC)ccc5c4CCN3CC2CC(OC(=O)CC(C)=O)C1OC (stereo not drawn)	-1	.	-1	.	.	.
C#CCOCCOCCOCCNc1nc(N2CCN(C(=O)CCCCCCCCCCNC(=O)[C@H]([C@@H](C)CC)n3cc(CCCCN=C(N)N)nn3)CC2)nc(N2CCN(C(=O)CCCCCCCCCCNC(=O)[C@H]([C@@H](C)CC)n3cc(CCCCN=C(N)N)nn3)CC2)n1	.	.	.	-24	-6	99*
O=C(Nc1nnc(-c2cccs2)o1)c1cc(-c2ccccc2)nc2ccccc12	-9	92*	-5	48	49	9
CNC(=O)c1sc(N2N=C3/C(=C/c4ccccc4)CCCC3C2c2ccccc2)nc1C (stereo not drawn)	-1	40	-3	34	51	98*
COc1ccc(C2C(C(=O)c3ccccc3)=C(C)Nc3nc4ccccc4n32)c(OC)c1 (stereo not drawn)	2	89*	0	31	-3	.
O=C(CN1C(=O)S/C(=C/c2cccnc2)C1=O)N1CCOCC1	-3	1	-4	-10	0	-3
Nc1ncnc2c1ncn2[C@@H]1O[C@H](CNC(=O)[C@@H](N)C2CCCCC2)[C@@H](O)[C@H]1O	0	.	15*	16	.	.
COc1ccccc1-n1cnnc1SCC(=O)Nc1cccc(S(N)(=O)=O)c1	0	0	-1	2	-1	0
C[C@@H]1CN([C@@H](C)CO)C(=O)CCCn2nncc2CO[C@H]1CN(C)Cc1ccccc1	-1	.	.	.	.	.
CCCCNC(=O)CCCCCNS(=O)(=O)c1ccc(Br)cc1	1	-12	-1	4	-22	-2
COc1ccc2sc(-c3ccc(SC)cc3)c(C#CC(C)(C)O)c2c1	2	.	-9	49	105*	-7
COc1cc(NC(=O)CN2CCN(c3ccccc3F)CC2)c(C)cc1[N+](=O)[O-]	4	-7	15*	19	4	-2
Cc1cc(Nc2ccc(Br)cc2)nc(-c2ccccc2O)n1	4	18	29*	-23	68	13
CCN(CC)S(=O)(=O)c1ccc(=O)n(CC(=O)N2CCCc3cc(C)ccc32)c1	-2	.	-2	-7	-16	-9
Cc1ccc(NCc2nc3ccccc3n2CCOc2ccccc2)cc1	2	5	-10	-47	11	-3
CN(CC(=O)Nc1ncn[nH]1)S(=O)(=O)c1ccc(Cl)cc1	-2	-2	-2	10	3	.
Cc1ccc(-c2nn(-c3ccccc3)cc2/C=N/O)cc1	1	58*	-9	-32	25	-9
O=c1cc(NS(=O)(=O)c2ccccc2)nc(SCc2ccc(Cl)cc2)[nH]1	3	.	20*	.	88*	5
Cc1nc(NC(=O)C2CC2)sc1C(=O)Nc1ccccc1Cl	2	7	-1	-39	1	2
Cc1ccc(F)cc1NC(=O)c1ccc(NS(=O)(=O)c2ccc(Br)s2)cc1	-4	12	16*	-1	16	-3
